Measurements taken from PubChem BioAssay AID1918990 (ICCB-Longwood Screening Facility, Harvard Medical School, 2023).
The campaign covered roughly 29,000 compounds. About 85 (0.3%) were called active. Only a selection was taken, and actives are over-represented in it overall. A number with no mark means an inactive call.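 The calls were made as follows: active = replicate mean overnight rise in green fluorescent reporter signal, 3 or more SD over negative controls; inactive = the rest.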

Experiment: activators of Burkholderia fixLJ two-component system, primary screen, B. multivorans, GFP reporter (AID 1918990)
Details: B. multivorans fixK-promoter GFP reporter, 18 h; stronger effect = higher value

SMILES | z-score
COc1ccc(CNC(=O)c2cc3c(s2)-c2ccccc2OC3)cc1 | 0.73
CCOC(=O)c1c(NC(=O)/C(C#N)=C/c2ccccc2)sc2c1CCC2 | -0.67
CCN1CCc2nc3sc(C(=O)Nc4ccccc4OC(F)(F)F)c(N)c3cc2C1 | -0.04
CCOC(=O)c1c(NC(=O)COc2cc(C)ccc2C(C)C)sc(C)c1C | -0.34
CCOC(=O)c1ccc(-c2ccc(/C=C(\C#N)C(=O)Nc3ccc(OCC)cc3)o2)cc1 | 0.84
Cc1ccc(-c2nc(S(=O)(=O)c3ccc(C)cc3)c(N3CCCCCC3)o2)cc1 | -0.18
COc1ccc(C2=NC(c3ccncc3)=Nc3ccc(Br)cc3N2)cc1 | -0.81
COc1cc2c(=O)c(S(=O)(=O)c3ccc(C(C)C)cc3)cn(Cc3ccccc3C)c2cc1OC | 0.3
COc1ccc(CNC(=O)c2cc3c(=O)[nH]c4ccc(C)cc4c3s2)c(OC)c1 | -1.16
O=C(CSc1nc(-c2cccc(F)c2)[nH]c1-c1ccccc1)Nc1ccc2c(c1)OCO2 | -0.24
CCc1ccccc1NC(=O)N1CCC2(CC1)Oc1ccccc1C(=O)N2Cc1ccccc1F | -0.81
COc1ccccc1-c1cc(C(F)(F)F)nc(S(=O)(=O)CCCC(=O)Nc2ccc(F)cc2F)n1 | -0.87
Cc1nc(SCCOc2ccc(Cl)cc2)[nH]c(=O)c1Cc1ccccc1 | -1.27
CCCS(=O)(=O)c1c(Nc2ccccc2C)sc(C(=O)c2ccccc2)c1N | 0.44
CCC(=O)N1CCc2cc(S(=O)(=O)CCC(=O)N3CCN(c4ccccc4F)CC3)ccc21 | -1.64
CCc1ccccc1NS(=O)(=O)c1ccc2nc(-c3ccccc3)[nH]c2c1 | -1.16
O=C(c1ccc2c(c1)N(Cc1ccc(Cl)cc1)C(=O)c1ccccc1S2(=O)=O)N1CCCCC1 | 0.84
Cc1cccc(C)c1OCC(=O)NC(Cc1c[nH]c2ccccc12)C(=O)O (centres undefined) | 0.01
CN1CCN(CC2(CNC(=O)CN(C)Cc3cccnc3)CC2)CC1 | -0.08
COc1cccc(CNC(=O)C2CCC(CNS(=O)(=O)c3cccs3)CC2)c1 (centres undefined) | -0.11
CCc1ccc(CN(Cc2ccco2)C(=O)c2ccccc2Cl)cc1 | 1.11
COc1ccc(CNc2nc(-c3ccc(Cl)cc3)nn2S(=O)(=O)c2ccc(C)cc2)cc1 | -1.03
CC(C)S(=O)(=O)c1oc(-c2ccc(F)cc2)nc1S(=O)(=O)c1ccc(F)cc1 | -3.54

SMILES | z-score
CCOc1ccccc1NC(=O)Cn1c(=O)n(Cc2ccco2)c(=O)c2sc3ccccc3c21 | -1.53
COc1cccc(Cn2c(SCc3ccc(C(=O)N4CCCCC4)cc3)nc3ccncc32)c1 | -4.02
CCOc1ccc(NC(=O)c2cnn(-c3ccccc3)c2-n2cccc2)cc1 | 0.15
Cc1ccc(Nc2c(-c3ccc(C)cc3)nc3cnccn23)cc1 | -1.25
COc1ccc(C(=O)Nc2onc3c2CCCC3)cc1 | -2.06
COCCN(CCOC)C(=O)c1ccc(-c2ncccc2Cl)cc1 | 0.44
C#CC(C)(CC)NC(=O)Cn1nnc(-c2ccc(OCc3c(F)cccc3Cl)cc2)n1 (centres undefined) | 0.9
CCOC(=O)c1cnc2c(C)cc(C)cc2c1Nc1ccc(N2CCOCC2)cc1 | -0.2
CCCOc1ccc(CNC(=O)C2CCN(c3nn4c(=O)cc(C)nc4s3)CC2)cc1 | 0.43
Cn1c(=O)c2sccc2n2c(CCC(=O)NCc3ccccc3Cl)nnc12 | -0.54
C=CCCC(=O)N1CCC[C@]2(C1)CN(C(=O)c1ccccc1CC)CCC2O (some centres undefined) | -0.53
COc1cccc(-c2nc(CS(=O)(=O)CC(=O)NCCc3ccc(OC)c(OC)c3)c(C)o2)c1 | -0.64
CC(C)Sc1nnc(NC(=O)c2ccccc2-n2cnnc2)s1 | -0.42
CCn1c(C(=O)Nc2cc(Cl)ccc2C)cc2sc(Cl)cc21 | -0.88
CCCc1noc(C2CCC(=O)N(Cc3ccc(Cl)cc3)C2)n1 (centres undefined) | -0.44
CC(NC(=O)CCN1CCN(C)CC1)c1cnn(-c2ccccc2)c1 (centres undefined) | 0.09
Cc1cc(C(=O)NCc2nc(N)n[nH]2)c2c(C)nn(C)c2n1 | 0.15
CCNC(=O)Cn1nc(C)n2c(cc3c(OC)cccc32)c1=O | -1.37
COc1ccc(-c2noc(CCC(=O)N(C)c3ccccc3C)n2)cc1 | -1.83
COc1ncccc1NC(=O)NCc1nncn1C1CCCCC1 | 0.26
CCc1ccccc1N1CC(c2nc3ccccc3n2CCCCOc2ccccc2)CC1=O (centres undefined) | 5.94 (active)
COc1cc(NC(=O)CCNC(=O)Cn2ccc3ccccc3c2=O)cc(OC)c1OC | 0.24
Cc1cccc(NC(=O)C2CCCN2S(=O)(=O)c2cccc3nsnc23)c1C (centres undefined) | 0.05

SMILES | z-score
CC(Sc1oc(-c2ccco2)nc1S(=O)(=O)c1ccc(Br)cc1)c1ccccc1 (centres undefined) | -1.12
COc1ccc(N(C)C(=O)C2CCN(S(=O)(=O)c3cc(Br)cc4c3N(C(C)=O)CC4)CC2)cc1 | -1.87
CCn1cc(C(=O)N(C)Cc2ccccc2)c(=O)c2cc(S(=O)(=O)N3CCCCCC3)ccc21 | -2.08
COc1ccc(OCCCn2c(C3CC(=O)N(c4ccc(F)cc4)C3)nc3ccccc32)cc1 (centres undefined) | 0.64
COc1ccc(NC(=O)CSc2nc3ncccc3[nH]2)c(OC)c1 | 1.38
Cc1nc(N)ncc1C(=O)N(C)Cc1cn[nH]c1-c1ccccc1 | -0.18
CCC(=O)N1CCc2cc(Br)cc(S(=O)(=O)CCC(=O)NCc3ccccc3OC)c21 | -0.86
CCCNC(=O)CCn1nc(-c2ccccc2)c2ccccc2c1=O | -2.63
CN(Cc1cnn(-c2ccc(F)cc2)c1)C(=O)C(C)(C)N1CCOCC1 | -1.96
CC1CCC2(CC1)N=C(c1ccccc1)C(=O)N2CC(=O)Nc1ccc(F)c(Cl)c1 (centres undefined) | -1.75
CCOc1ccc(S(=O)(=O)N(CC(=O)NCCSCc2ccc(C)cc2)c2ccccc2)cc1 | -1.04
O=C1N(Cc2ccccc2)c2ccc(Cl)cc2C1(O)c1c[nH]c2ccccc12 (centres undefined) | -2.44
Cc1cc(C)cc(NS(=O)(=O)c2ccc3[nH]cc(C(=O)N4CCCCC4)c(=O)c3c2)c1 | -1.09
CN1C(=O)c2[nH]nc(-c3ccc(F)cc3)c2C1c1ccccn1 (centres undefined) | 0.33
Cc1ccc(C)c(N2CCN(C(=O)CN3C(=O)COc4ccc(S(=O)(=O)N5CCCCCC5)cc43)CC2)c1 | -0.13
COc1cccc(OCc2cc(C(=O)N(C)Cc3nncn3C)n[nH]2)c1 | -1.49
CN(CCNC(=O)CN1CCCC(c2ccccc2)C1)S(C)(=O)=O (centres undefined) | 0.17
Cc1nc(C2CCN(S(=O)(=O)CCC3CCS(=O)(=O)C3)CC2)no1 (centres undefined) | 0.66
Cn1c(C2CCN(C(=O)CSc3nnc(N)s3)CC2)nc2ccccc21 | 0.47
COc1cccc2c1C1(CCN(C(=O)c3ccccn3)CC1)OCC2 | 0.69
COc1ccc(NC(=O)CNC(=O)Cn2ccc3ccccc3c2=O)c(OC)c1 | -2.14
COc1cc(OC)c(NC(=O)c2c3c(nn2C)-c2ccccc2SC3)cc1Cl | 1.42
Cc1cc(C(=O)NCCCc2nnc3ccccn23)nc(C)n1 | -0.17

SMILES | z-score
Cc1ccc(C(=O)Nc2ccc3[nH]c(=O)c(=O)[nH]c3c2)cc1 | -0.29
Cc1ccc(CN(C)S(=O)(=O)c2c(Cl)nc3sccn23)o1 | 1.01
COCCCNC(=O)c1c(NC(=O)c2cc(=O)c3cc(C)c(C)cc3o2)sc2c1CCCC2 | -0.42
Cc1c(CNC(C)c2ccccc2)c(C(=O)O)c(C)n1Cc1c(F)cccc1Cl (centres undefined) | -2.09
CCCCNC(=O)c1ccc2c(c1)NC(=O)C(C(C)C)N2 (centres undefined) | 0.08
Cn1ccnc1C(O)c1cc2n(n1)CCN(Cc1cccc(Cl)c1)C2 (centres undefined) | 0.34
CCn1c(=O)c(=O)n(CC)c2cc(N3CCCCC3)c(NC(=O)c3cccc(F)c3)cc21 | 0.36
CCc1ccc(NC(=O)CN2C(=O)C(c3ccccc3)=NC23CCCCCC3)cc1 | -1.83
O=C(NC1CCCCC1)c1ccc2c(c1)N(Cc1ccc(Cl)cc1)C(=O)c1ccccc1S2=O (centres undefined) | 0.06
COc1ccc(NC(=O)CCN2CCN(CCO)CC2)cc1 | -3.11
Cc1ccc(Cl)cc1NC(=O)CCS(=O)(=O)c1ccc(Br)s1 | -1.34
O=C1CCC2(CCCN(C(=O)c3n[nH]c4c3CCCC4)C2)CN1CC1CC1 (centres undefined) | -0.52
COC(=O)c1ccccc1NS(=O)(=O)c1ccc2c(c1)CCCN2C(C)=O | -1.34
Cc1cccc2nc(-c3ccc(Cl)s3)c(Nc3ccc4c(c3)OCCO4)n12 | 0.38
Cc1ccc2nc(-c3ccc(O)cc3)c(Nc3ccc4c(c3)OCO4)n2c1 | 0.53
Cc1c[nH]c(CNC(=O)COCc2nc3ccc(F)cc3[nH]2)c(C)c1=O | -1.57
CC(NC(=O)N1CCCN(C(=O)C(F)(F)F)CC1)c1ccc(Cl)cc1 (centres undefined) | 0.97
Cc1ccc(-n2nc(CO)c(C(=O)NCCc3ccccc3)n2)cc1 | -0.78
O=C(c1ccnc(CC2COc3ccccc3C2)c1)N1CCOCC1 (centres undefined) | 1.09
O=C(CSc1ccncc1)NC1CCOCC1Oc1cccc(F)c1 (centres undefined) | -0.58
